Among all 2,300 compounds or so, about 1,500 (65%) were called active. So high a share suggests a set chosen from earlier hits. The list shows a part of the results. Results with a measured potency or affinity are listed apart. Values without a mark were called inactive. How the calls were made is not given here.
Test: replicating M. tuberculosis growth inhibition, dose response, non-replicating M. tuberculosis project, H37Rv (AID 492952);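 further: Mycobacterium tuberculosis grown in culture; growth inhibition read after a week of incubation; 0% = bacteria alone untreated and 100% = bacteria with high antibiotic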
Settings: series mostly up to 50 µM; inhibition: at the top concentration

Compared with `CCOc1ccc(CC(=O)N2N=C(C)CC2(O)C(F)(F)F)cc1` (stereo unspecified), `CC1=NN(C(=O)COc2ccccc2)C(O)(c2ccccc2)C1` (stereo unspecified) is higher in “inhibition” value: -10.6% for the first, 2.02% for the second.

Compared with `Nc1nonc1C(=O)NCCN=Cc1cc(Cc2ccccc2)cc(Br)c1O`, `CCc1ccc(OCC(=O)c2c(O)c3ccccc3oc2=O)cc1` is higher in “inhibition” value: -2.49% for the first, 4.28% for the second.

First: Cc1nn(C)cc1/C=N/NC(=O)c1sc2ccccc2c1Cl
Second: Cc1occc1C(=O)N/N=C/c1ccc[nH]1
The “inhibition” value of the first is lower: 2.4% for the first, 4.32% for the second.

First: Cc1cc(C(=O)N/N=C/C=C/c2ccccc2)c(C)o1
Second: CCOC(=O)Cn1nc(/C=C/c2ccccc2)ccc1=O
The “inhibition” value of the first is lower: 1.97% for the first, 2.31% for the second.

Going from `O=C1/C(=C/c2ccco2)CCC1C1CCCC1` (stereo unspecified) to `O=C(CCC1CCCCC1)NCc1cccs1`, the “inhibition” value rises from -2.45% to 4.16%.

Compared with `Cc1cccc2nc(-c3cccnc3)c(NCCC(C)C)n12`, `c1ccc(Cn2c(SCCN3CCOCC3)nnc2-c2cccnc2)cc1` is lower in “inhibition” value: 5.38% for the first, 1.98% for the second.

Compared with `CC1=NN(C(=O)c2ccc(C)o2)C(O)(c2ccccc2)C1` (stereo unspecified), `CC1=NN(C(=O)COc2ccccc2C)C(O)(c2ccc(Cl)cc2)C1` (stereo unspecified) is lower in “inhibition” value: 20.8% for the first, 1.65% for the second.

First: Cc1ccc2nc3c(c(N)c2c1)CCN3c1ccccc1
Second: Cc1ccc2c(c1)C(=O)C(=O)N2CCCOc1ccccc1
The “inhibition” value of the first is higher: 11.9% for the first, 4.43% for the second.

Going from `C=CCN=C1SC(CC)C(=O)N1S(=O)(=O)c1ccc(C)cc1` (stereo unspecified) to `Cc1ccc(NC(=O)CNc2ccc(OC(C)C)cc2)cc1`, the “inhibition” value rises from -2.98% to -2.71%.

Going from `COc1ccc(CN=C2NN=C(c3ccc(Cl)cc3)CS2)cc1` to `COc1ccc(-c2nnn(Cc3ccccc3)n2)cc1`, the “inhibition” value rises from 0.54% to 0.99%.

First: O=C(O)c1ccc(CN2C(=O)CSC2=S)cc1
Second: Cc1ccc(NC(=O)COc2ccccc2)cc1Cl
The “inhibition” value of the first is lower: 10.6% for the first, 20.7% for the second.

Going from `CN(C)CCN1C(=O)c2oc3ccccc3c(=O)c2C1c1cccc(Br)c1` (stereo unspecified) to `CC1=CC(C)(C)Nc2ccc(OC(=O)CN3C(=O)c4ccccc4C3=O)cc21`, the “inhibition” value rises from -0.37% to 17.5%.

Going from `CC12CC3CC(C)(C1)CC(C(=O)N1CCCC1)(C3)C2` to `O=C(CNC(=O)c1ccccc1)OC1CCCCC1`, the “inhibition” value falls from 0.71% to -2.69%.

Compared with `CNCc1ccccc1Sc1cc(O)ccc1O`, `O=c1[nH][nH]c(-c2ccccc2O)c1C(C[N+](=O)[O-])c1cccc(Cl)c1` (stereo unspecified) is lower in “inhibition” value: 15.4% for the first, -6.66% for the second.

Going from `CC1(C)CC(=O)C2=C(C1)OC(N)=C(C#N)C2C#Cc1ccccc1` (stereo unspecified) to `O=C1CC(Sc2ncccn2)C(=O)N1c1ccccc1C(F)(F)F` (stereo unspecified), the “inhibition” value rises from -5.98% to -2.38%.

First: Cc1ccccc1OCCC(=O)OCC(=O)NNC(=O)c1cccs1
Second: c1ccc(OCc2nnc3sc(-c4cccs4)nn23)cc1
The “inhibition” value of the first is higher: -2.54% for the first, -2.99% for the second.

First: CCOC(=O)Cc1ccc(NCc2ccc(Cl)cc2)cc1
Second: CCOc1ccc(OCC(=O)OCc2cc(=O)n3cc(Br)ccc3n2)cc1
The “inhibition” value of the first is lower: -6.08% for the first, 4.47% for the second.

Compared with `N=c1oc2ccccc2cc1C(=O)Nc1ccccc1`, `Clc1ccc(OC2CCN(Cc3nc(CC4CC4)no3)CC2)cc1` is lower in “inhibition” value: 3.3% for the first, 1.15% for the second.

— PubChem BioAssay AID492952 (Southern Research Specialized Biocontainment Screening …, 2010)
